The panel holds about 83,000 compounds, 20% with a hit somewhere; the sample as a whole holds those more often.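 The test compound was applied at a single concentration to cells in 96-well plates for 48 hours, and percent growth was recorded.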 Values without a mark were called inactive. Activity calls are given as the source filed them. How the source made its calls: active means growth percent below 10; inactive means the rest.
Assays:
Experiment in all cases: NCI-60 one-dose screen, 48 h (100 = growth as untreated, 0 = no growth, -100 = all killed)
Settings in all cases: 10 µM unless noted
SK-MEL-2 melanoma = system: SK-MEL-2 melanoma
EKVX NSCLC = system: EKVX NSCLC
SN12C renal = system: SN12C renal
UO-31 renal = system: UO-31 renal
TK-10 renal = system: TK-10 renal
ACHN renal = system: ACHN renal
CAKI-1 renal = system: CAKI-1 renal
A498 renal = system: A498 renal
CCRF-CEM leukemia = system: CCRF-CEM leukemia
MOLT-4 leukemia = system: MOLT-4 leukemia
RPMI-8226 leukemia = system: RPMI-8226 leukemia
OVCAR-8 ovarian = system: OVCAR-8 ovarian
OVCAR-5 ovarian = system: OVCAR-5 ovarian
OVCAR-4 ovarian = system: OVCAR-4 ovarian
SK-OV-3 ovarian = system: SK-OV-3 ovarian
OVCAR-3 ovarian = system: OVCAR-3 ovarian
HS 578T breast = system: HS 578T breast
NCI/ADR-RES ovarian = system: NCI/ADR-RES ovarian
SR leukemia = system: SR leukemia
IGROV1 ovarian = system: IGROV1 ovarian

SMILES	growth (SK-MEL-2 melanoma)	growth (EKVX NSCLC)	growth (SN12C renal)	growth (UO-31 renal)	growth (TK-10 renal)	growth (ACHN renal)	growth (CAKI-1 renal)	growth (A498 renal)	growth (CCRF-CEM leukemia)	growth (MOLT-4 leukemia)	growth (RPMI-8226 leukemia)	growth (OVCAR-8 ovarian)	growth (OVCAR-5 ovarian)	growth (OVCAR-4 ovarian)	growth (SK-OV-3 ovarian)	growth (OVCAR-3 ovarian)	growth (HS 578T breast)	growth (NCI/ADR-RES ovarian)	growth (SR leukemia)	growth (IGROV1 ovarian)
COc1ccc(Br)c2c1C(=O)CC2	96%	106%	91.8%	85.4%	147%	114%	110%	169%	93.1%	142%	112%	106%	97.8%	107%	112%	103%	140%	110%		
CN=S(=O)(OCCCCCOS(=O)(=NC)c1ccc(C)cc1)c1ccc(C)cc1 (stereo not given)	94%	95.4%	95.1%	49.4%	118%	77.2%	74.6%	87.6%	39.6%	78.6%	75.2%	95%	106%	82.8%	100%	104%	90.1%	89.7%		
CCOC(=O)c1cc(C)[nH]c(=O)c1C#N	104%	86.8%	102%	105%	101%	101%	56.9%	108%	81.9%	72.1%	80.4%	108%	105%	107%	95.4%	105%	107%	109%		
Nc1nc(Cl)cc(Cl)n1	96%	103%	110%	95.2%	93.6%	105%	102%	118%	108%		114%	112%	103%	112%	91.1%	111%	113%	95.8%	93.6%	100%
Cc1ccc(S(=O)(=O)Oc2ccc3sc4c(CO)ccc(NCCN(C)C)c4c(=O)c3c2)cc1	-86.6% [100 µM] (active)	-66.7% [100 µM] (active)	-94.1% [100 µM] (active)	-95.6% [100 µM] (active)	-91.1% [100 µM] (active)	-92.7% [100 µM] (active)	-91% [100 µM] (active)	-71.6% [100 µM] (active)	-27.9% [100 µM] (active)		-43.4% [100 µM] (active)	-73.3% [100 µM] (active)	-93.2% [100 µM] (active)	-97.9% [100 µM] (active)	-85.1% [100 µM] (active)	-79.3% [100 µM] (active)	-44.2% [100 µM] (active)	-58% [100 µM] (active)	-38.8% [100 µM] (active)	
CCOC(=O)c1c(C)[nH]c(C)c1C=O	102%	102%	95.8%	104%	95.9%	102%	99.8%	92%	79.8%		89.7%	94.5%	96.4%	107%	94%	112%	98.9%	107%	84.4%	103%
COc1cc(N)c2ncccc2c1Cl	96.7%	84.3%	91.5%	78.4%	93.6%	91.2%	95.8%	97.1%		93.3%	83.9%	103%	90.2%	128%	105%	118%	130%	112%	91.3%	117%
O=S(Cc1ccccc1)/C(=C/NC(=S)Nc1cc(Cl)ccc1Cl)c1ccccc1 (stereo not given)	101%	99.3%	98.5%	83.9%	107%	99.9%	97.1%	101%	99.6%		102%	113%	100%	105%	101%	110%	102%	105%		95.8%
Cc1cccc(C)c1NC(=S)/N=C\c1c(O)[nH]c(=O)[nH]c1=O	103%	77.3%	98.5%	89.5%	106%	102%	96.5%	103%	98.9%		98.3%	108%	109%	104%	94%	111%	92%	108%		101%

— PubChem BioAssay (NCI)
